High-throughput results deposited in PubChem by Johns Hopkins Ion Channel Center.
KCNQ2 block = blocks the rat KCNQ2 potassium channel; 1.1% of 310,000 active; O88943; CHO-K1 KCNQ2, FluxOR thallium flux, 20 min; hits give low values; AID 2156; B-score at 10 µM;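 active = fluorescence ratio B-score at most minus 3 library SDs, with starting brightness B-score within 2 library SDs, cut at about -5.5 in these data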
KCNQ2 enhance = potentiators of rat KCNQ2 potassium channel. O88943. CHO-K1 KCNQ2, FluxOR thallium flux fluorescence; hits give high values. B-score at 10 µM. 0.54% of 310,000 active;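 active = fluorescence ratio B-score at least 3 SD of library B-scores, with initial fluorescence B-score within 3 of them, cut at about 5.3 in these data; same plate scores as AID 2156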;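 note: B-score of peak minus minimum over baseline fluorescence ratio after K+ and Tl+ stimulus; positive B-score means potentiation of KCNQ2 with more thallium influx and brighter signal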
Kir21 confirm = confirmation of mouse Kir2.1 potassium channel inhibitors. shares compounds with KCNQ2 enhance. Kir2.1-expressing cells, FluxOR thallium flux fluorescence; hits give low values. Tl flux remaining, % of negative control (hits give low values), % at 10 µM. 41% of 2,300 active. AID 2032;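 active = Primary-screen hit whose thallium flux fell at least 3 control SD below untreated wells in both duplicates, with normal baseline fluorescence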;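 note: 0% = blank wells without stimulus and 100% = stimulated no-compound controls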
HEK293 ctr = parental HEK293 activity in Kir2.1 inhibitor counter-screen. 19% of 2,300 active. AID 2105. parental HEK293 cells, FluxOR thallium flux fluorescence; 0% = unstimulated blank wells. FluxOR signal as % of negative control (100 = no effect), % at 10 µM. shares compounds with KCNQ2 enhance;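 active = dye signal at least 3 control SD above or below untreated wells in both duplicates, raw fluorescence within 3, either direction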;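 note: percent is based on the flux ratio of peak minus minimum fluorescence over baseline F0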
CHO-K1 Tl ctr = parental CHO-K1 activity in KCNQ2 potentiator counter-screen. shares compounds with KCNQ2 enhance. parental CHO-K1 cells, FluxOR thallium flux fluorescence; zero = vehicle mean+3SD, 100% = vehicle-minus-blank window. activity increase over 3SD of controls, % at 10 µM. 43% of 1,200 active;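 active = signal rise of at least 3 SD above the untreated control mean, in both duplicate wells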;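 note: counter screen of KCNQ2 potentiator hits so any rise reflects channel-independent effects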
KCNQ1 pot spec = human KCNQ1 counter-target activity of KCNQ2 potentiators; shares compounds with KCNQ2 enhance; CHO KCNQ1 stable, FluxOR thallium flux fluorescence; beyond 3SD, as % of vehicle-control signal; activation over 3SD threshold, % at 10 µM; 28% of 1,200 active; AID 2283;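 active = fluorescence ratio rise of at least 3 SD of vehicle wells above their mean, in both replicate wells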;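 note: 0% = vehicle mean plus 3 SD and 100% = vehicle minus unstimulated blank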
Target sequence (P51787 whole entry, looked up): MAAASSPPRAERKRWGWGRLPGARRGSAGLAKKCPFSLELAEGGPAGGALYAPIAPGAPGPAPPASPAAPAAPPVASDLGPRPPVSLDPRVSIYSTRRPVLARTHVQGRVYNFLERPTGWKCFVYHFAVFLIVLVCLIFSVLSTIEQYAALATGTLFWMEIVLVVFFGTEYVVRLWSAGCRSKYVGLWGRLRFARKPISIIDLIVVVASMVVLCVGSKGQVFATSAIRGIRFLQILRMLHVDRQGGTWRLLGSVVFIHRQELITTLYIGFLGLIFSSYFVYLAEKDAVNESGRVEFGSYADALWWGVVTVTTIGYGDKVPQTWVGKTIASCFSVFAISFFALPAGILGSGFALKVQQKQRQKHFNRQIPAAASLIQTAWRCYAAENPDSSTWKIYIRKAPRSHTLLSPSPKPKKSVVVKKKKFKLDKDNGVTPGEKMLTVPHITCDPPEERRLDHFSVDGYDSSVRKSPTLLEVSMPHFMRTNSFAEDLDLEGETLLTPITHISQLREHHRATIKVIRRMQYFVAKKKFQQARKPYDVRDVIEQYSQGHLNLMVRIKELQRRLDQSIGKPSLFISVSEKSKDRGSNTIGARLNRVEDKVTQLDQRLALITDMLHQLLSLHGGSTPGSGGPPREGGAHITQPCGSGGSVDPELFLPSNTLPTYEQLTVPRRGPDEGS
KCNQ2 pot confirm = rat KCNQ2 channel potentiator confirmation | CHO-KCNQ2 cells, FluxOR thallium flux fluorescence | 68% of 1,200 active | shares compounds with KCNQ2 enhance | potentiation, less the hit threshold, % at 10 µM;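 active = fluorescence ratio rising 3 SD or more over the vehicle control mean in both replicates, plus primary screen hit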;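 note: peak minus minimum thallium fluorescence divided by baseline after K/Tl stimulus; 0% = vehicle mean plus 3 SD and 100% = vehicle minus unstimulated blank difference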
Kir2-1 sel = mouse Kir2.1 off-target activity of KCNQ2 potentiators; shares compounds with KCNQ2 enhance; HEK293 Kir2.1, FluxOR thallium flux fluorescence; activity over 3SD threshold, % at 10 µM; 2% of 1,200 active;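 active = fluorescence ratio rise of at least 3 SD above the vehicle-control mean, seen in both replicates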;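 note: 0% = vehicle mean plus 3 SD and 100% = vehicle minus no-stimulus blank window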
KCNQ2 W236L pot = potentiates the retigabine-insensitive rat KCNQ2 W236L mutant channel; shares compounds with KCNQ2 enhance; CHO KCNQ2-W236L, automated patch clamp current; current increase over 3SD of negative controls (%), hits give high values, % at 25 µM; 10% of 940 active; AID 2558;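 active = current increase at least 3 SD of the untreated controls above them in both duplicate recordings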
Numbers without * were called inactive; i = inactive; / = no result given. This is a sample that favours compounds with a hit; in the whole collection about 1.6% have one here.

SMILES | KCNQ2 block | KCNQ2 enhance | Kir21 confirm | HEK293 ctr | CHO-K1 Tl ctr | KCNQ1 pot spec | KCNQ2 pot confirm | Kir2-1 sel | others
CCN(CC(=O)NC(=O)NC1CCCCC1)Cc1nc2ccccc2c(=O)[nH]1 | i | 10.2* | i | i | 63.4* | 16.8* | 33.5* | -33.1 | KCNQ2 W236L pot=i
C=CCn1c(SCC(=O)Nc2ccccc2)nc2scc(-c3cccs3)c2c1=O | i | / | / | / | / | / | / | /
CC(=O)Nc1ccc(N(C(=O)c2ccccn2)C(C(=O)NC2CCCCC2)c2ccc(F)cc2)cc1 (configuration not stated) | i | / | / | / | / | / | / | /
COc1ccc(CCC(C)NCc2cccc(Br)c2)cc1 (configuration not stated) | i | / | 24.0%* | i | / | / | / | /
COc1ccc(CNC(=O)c2csc(Cc3ccc(Cl)cc3)n2)cc1 | i | / | / | / | / | / | / | /
COc1ccc(C[C@H]2CN3C(=NC[C@@H]3Cc3ccccc3)N2C[C@H](C)NC(=O)CCC2CCCCC2)cc1 | i | / | 38.5%* | i | / | / | / | /
NS(=O)(=O)c1ccc(NCc2ccccc2OCc2ccc(F)cc2)cc1 | i | 6.64* | i | i | 37.7* | -16.2 | 2.5* | -53.5 | KCNQ2 W236L pot=i
CCN(c1ccccc1)S(=O)(=O)c1ccc(Cl)c(NC(=O)CN2C(=O)NC3(CCCC3)C2=O)c1 | i | 0.52 | / | / | / | / | / | /
Cc1ccc(S(=O)(=O)Cc2cc(F)c([N+](=O)[O-])cc2[N+](=O)[O-])cc1 | i | / | / | / | / | / | / | /
COc1cc(CN2CCCC(N3CCN(c4ccccc4C)CC3)C2)ccc1O (configuration not stated) | i | 0.81 | / | / | / | / | / | /
CCOC(=O)C(NC(=O)c1ccccc1Cl)(Nc1ccc(C)c(C)c1)C(F)(F)F (configuration not stated) | i | / | / | / | / | / | / | /
O=C(Nc1ccccc1)C(Cl)C(=O)c1ccccc1 (configuration not stated) | i | / | 66.5%* | 70.0%* | / | / | / | /
COc1ccc2c(c1)CCCN2C(N)=Nc1ccc(Cl)cc1 | i | 1.05 | 37.0%* | i | / | / | / | /
Cc1nc(SCC(=O)N2c3ccccc3Sc3ccccc32)n[nH]1 | i | / | / | / | / | / | / | /
COc1ccc2nc(N3C(=O)CNC3=S)sc2c1 | i | 0.42 | / | / | / | / | / | /
CC(C)n1c(=S)[nH]c2ccccc2c1=O | i | 0.52 | / | / | / | / | / | /
COc1ccc(-c2c(C(F)(F)F)[nH]n3c(=O)cc(-c4ccccc4)nc23)cc1 | i | 15.3* | i | 225.0%* | -18.4 | 65.5* | 49.3* | -31.1 | KCNQ2 W236L pot=i
CCN(CC)c1ccc(CN2CCC(C(=O)NCc3ccc(C)cc3)CC2)cc1 | i | 3.18 | / | / | / | / | / | /
O=C(O)c1ccn2c(C(=O)c3ccc(Cl)cc3)c(-c3ccccc3)cc2c1 | i | 8.45* | i | i | -6.5 | -11.3 | 15.5* | -25.0 | KCNQ2 W236L pot=i
CC(C)CC(CO)N1CCN(C(=O)c2ccc(Cl)cc2)CCC1=O (configuration not stated) | i | / | / | / | / | / | / | /
CCOC(=O)N1CCC(NCc2c(C(=O)N(C)Cc3ccccc3)nc3ccccn23)CC1 | i | 1.43 | / | / | / | / | / | /
O=C(NNC(=O)c1ccncc1)Nc1cccc(C(F)(F)F)c1 | i | 0.3 | / | / | / | / | / | /
CC(C)(C)c1csc(N/N=C/c2cccnc2)n1 | i | 1.5 | / | / | / | / | / | /
CC1=C(C(=O)OC2CCCCCCC2)C(c2cccc(O)c2)NC(=O)N1 (configuration not stated) | i | 20.3* | i | i | -0.3 | -6.8 | 81.6* | -19.1 | KCNQ2 W236L pot=29.3%*
CC(CCc1ccccc1)NC(=O)C1CCN(S(=O)(=O)c2cnc[nH]2)CC1 (configuration not stated) | i | 0.58 | / | / | / | / | / | /
COCc1ccc(C(=O)NC2CCCc3c2cnn3-c2cc(C)cc(C)c2)s1 (configuration not stated) | i | 0.35 | / | / | / | / | / | /
CC(C)CN1C(=O)c2ccc(C(=O)Nc3ccccc3C(=O)O)cc2C1=O | i | 0.92 | / | / | / | / | / | /
CCOc1ccc(S(=O)(=O)N2CCN(CC(O)COc3cccc([N+](=O)[O-])c3)CC2)cc1 (configuration not stated) | i | 0.19 | / | / | / | / | / | /
Cc1ccc(CNC(=O)[C@H](C)N2C(=O)N3CCc4c([nH]c5ccccc45)[C@@]3(C)C2=O)cc1 | i | 0.06 | / | / | / | / | / | /
